High-throughput results from PubChem.
Most compounds without a hit are left out; they make up all but 2.1% or so of the library.
MsrA inh: bovine MsrA enzyme inhibitors, primary screen, biochemical, absorbance, HTS; purified bovine MsrA, absorbance read-out; Methionine sulfoxide reductase A (Bos taurus); 360,000 tested, 0.75% active; inhibition, % at 15.5 µM;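 further: 0% = vehicle wells with enzyme and 100% = reference inhibitor wells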
ABCB6 inh MLPCN: ABCB6 transporter inhibitors, primary screen, K562-ABCB6 cells, flow cytometry, MLPCN library. ATP-binding cassette sub-family B member 6 (Homo sapiens), Q9NP58. K562-ABCB6 porphyrin accumulation, 1 h; stronger effect = lower value. fluorescence ratio to DMSO, % at 10 µM. 360,000 tested, 0.19% active. AID 602162, 2011;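 active means fluorescence ratio to DMSO below 75%, the collection mean minus 3 SD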;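 further: signal is porphyrin accumulated inside mitochondria; 100% equals median channel fluorescence of DMSO control wells; lower ratio means ABCB6 inhibition with less porphyrin fluorescence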
Target sequence (Q9NP58 whole entry, looked up): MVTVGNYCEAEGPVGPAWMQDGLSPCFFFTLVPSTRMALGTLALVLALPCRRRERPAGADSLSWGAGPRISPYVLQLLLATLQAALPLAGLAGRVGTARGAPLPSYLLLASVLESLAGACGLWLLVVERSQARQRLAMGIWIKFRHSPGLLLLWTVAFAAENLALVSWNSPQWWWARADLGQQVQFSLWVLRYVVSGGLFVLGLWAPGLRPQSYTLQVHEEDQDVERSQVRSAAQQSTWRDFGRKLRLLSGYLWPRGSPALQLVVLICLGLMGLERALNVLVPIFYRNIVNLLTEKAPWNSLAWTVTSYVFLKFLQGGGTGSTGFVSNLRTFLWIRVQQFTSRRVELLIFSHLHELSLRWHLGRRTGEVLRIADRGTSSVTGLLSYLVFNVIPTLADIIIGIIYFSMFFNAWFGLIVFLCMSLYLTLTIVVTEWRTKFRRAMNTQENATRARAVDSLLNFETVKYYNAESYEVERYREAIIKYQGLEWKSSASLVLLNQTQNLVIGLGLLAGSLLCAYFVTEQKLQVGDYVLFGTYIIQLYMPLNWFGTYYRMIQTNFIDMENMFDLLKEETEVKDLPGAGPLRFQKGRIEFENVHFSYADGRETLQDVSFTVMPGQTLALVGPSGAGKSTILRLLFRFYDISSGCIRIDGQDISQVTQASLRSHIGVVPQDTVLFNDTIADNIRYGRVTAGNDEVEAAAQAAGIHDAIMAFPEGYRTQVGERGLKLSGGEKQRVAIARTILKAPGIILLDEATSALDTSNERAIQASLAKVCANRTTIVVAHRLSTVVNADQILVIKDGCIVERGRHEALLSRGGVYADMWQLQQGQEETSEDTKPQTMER
SMARCA2 act: SMARCA2 (BRM) function activators, primary screen, cell-based, luminescence, high throughput; activation, % at 9.1 µM; 370,000 tested, 1% active; MG213 cells, MMTV-luciferase reporter, dexamethasone, overnight; AID 652017, 2013; in the data active means activation above about 7.8%;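 further: 0% = vehicle wells and 100% = reference activator wells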
bovine MsrA act: bovine MsrA enzyme activators, primary screen, biochemical, absorbance, HTS; Methionine sulfoxide reductase A (Bos taurus); purified bovine MsrA, absorbance read-out; activation, % at 10.6 µM; 360,000 tested, 0.3% active; in the data active means activation above about 7.5%;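 further: 0% = vehicle and 100% = reference activator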
MsrA inh confirm: bovine MsrA inhibitors, retest, confirmation, biochemical, absorbance, HTS | inhibition, % at 15.5 µM | 2,300 tested, 41% active | purified bovine MsrA, absorbance read-out | shares compounds with MsrA inh;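 further: coupled to thioredoxin reductase with NADPH and selenocystamine and DMSO as substrate; 0% = vehicle only and 100% = full effect of reference inhibitor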
The depositor's hits bear a star; . = no result shown. Unless noted, no stated cut-off is given here; in the data, active means inhibition above about 4.5%; inactive means the rest.

SMILES	MsrA inh	ABCB6 inh MLPCN	SMARCA2 act	bovine MsrA act	MsrA inh confirm
Cc1ccc(/C=C(\C#N)C(=O)NC(C)C)o1	6.1*	106	-1	-17	5.0*
NC(=O)N\N=C/C=C/C=C/c1ccc(F)cc1	5.2*	98	3	-8	3
CCC(=O)c1ccc(/C=C/c2nc3ccccc3n2C)o1	5.2*	89	2	-6	2
CCOC(=O)/C(C#N)=C/Nc1cc(F)ccc1C	5.8*	113	-2	-6	1
CCN1C(C(=O)Nc2cc(C)on2)=C(O)c2ccccc2S1(=O)=O	5.1*	94	-1	-5	2
COc1ccc(-c2oc(=O)c3cc(OC)c(OC)cc3c2C#CCCO)cc1	0	91	-1	-6	.
COc1cc(OC)nc(C(NC(=O)C2CCN(Cc3ccc(N(C)C)cc3)CC2)c2ccc(F)cc2)n1 (centres undefined)	0	106	2	2	.
N#C/C(=C\c1ccco1)c1nc2ccccc2s1	2	109	6	-3	.
Cc1ccnc(NS(=O)(=O)c2ccc(NC(=O)/C=C/c3cccs3)cc2)n1	5.9*	100	-2	-17	4
COc1ccc(/C=N/Nc2cn[nH]c(=O)c2Cl)cc1	5.4*	107	2	-8	5.9*
Nc1ccc2cc3ccccc3cc2c1	1	427	-2	-2	.
Cc1ccc(NC(=O)C2CCCO2)cc1[N+](=O)[O-] (centres undefined)	39*	96	-1	-4	8.4*
CNC(=O)COC(=O)/C=C/c1ccc(F)cc1	1	102	-5	2	.
O=C(C[C@H]1C[C@H](C(=O)N2CCOCC2)[C@@]2(CCC3CCCC3)c3[nH]c4ccc(Cl)cc4c3CCN2C1=O)NCCN1CCOCC1	3	101	-6	0	.
C/C(=N\Nc1cccc(C(=O)O)c1)c1cc2ccccc2o1	5.5*	98	1	-6	3
COC(=O)c1ccc(N=NN2CCCCCC2)cc1	4	105	5	-12	.
COC(=O)C1CN(Cc2ccc(C)cc2)CCS(=O)(=O)N1Cc1cn(Cc2ccc(OC)cc2)nn1 (centres undefined)	.	.	4	.	.
N#Cc1ccccc1OCC(=O)Nc1ccc2c(c1)OCCCO2	0	92	6	-5	.
Cc1ccc(/C(CSc2nccn2-c2ncc(C(F)(F)F)cc2Cl)=N\O)cc1	8.6*	97	-2	1	0
Cc1ccc(/C=N/NC(=O)c2cccs2)s1	6.7*	101	5	-6	4.9*
O=C(NCCc1ccccc1)OCc1cn(Cc2cccc(C(F)(F)F)c2)nn1	.	.	-3	.	.
COC(=O)c1ccccc1NC(=S)NC(=O)C1CC1	12*	89	1	-2	11*
Nc1ccc2nc(-c3ccccc3)sc2c1	4.7*	99	4	-8	3
CC(C)(C)c1ccc(S(=O)(=O)N2CCCC2C(=O)N2CCN(c3ccccc3)CC2)cc1 (centres undefined)	.	.	-8	.	.
Cc1ccccc1Cn1ccc(NC(=O)c2nc3ncccn3n2)n1	-1	98	3	-5	.
SMILES	MsrA inh	ABCB6 inh MLPCN	SMARCA2 act	bovine MsrA act	MsrA inh confirm
Fc1ccc(-c2n[nH]c(=S)n2/N=C/c2c[nH]c3ccccc23)cc1	5.3*	101	-3	1	1
O=C(N=Nc1c(O)[nH]c2ccccc12)c1ccc(CN2CCOCC2)cc1	6.1*	103	-3	2	3
CCCCOC(=O)C1CN(c2ccccc2)N=C1C(C)=O (centres undefined)	0	99	0	-3	.
COCCNc1nc(Nc2ccc(C#N)cc2)c2sccc2n1	5.1*	98	-5	-2	2
COc1ccc2[nH]c(=O)c(COC(=O)c3cccs3)cc2c1	1	94	-2	0	.
O=C(O)CSCC(=O)N1CCN(c2ccnc3cc(Cl)ccc23)CC1	.	99	.	-13	.
Cc1c(C(=O)N/N=C/c2ccc(N3CCOCC3)cc2)nc2ccccn12	5.7*	98	-2	-11	5.8*
Nc1ccc(OCc2ccccc2)cc1	0	98	-1	-2	.
COc1ccc(NC(=O)C2=CC(c3ccc(OC)cc3)=NS(=O)(=O)N2C)cc1	5.4*	101	-3	-2	2
COc1cc(C(=O)Oc2cccnc2)cc(OC)c1OC	0	99	1	0	.
COc1ccccc1/C=C/c1ccc2cccc(O)c2n1	2	100	6	-1	.
O=C1N/C(=N/O)S/C1=C\c1ccccc1-n1cccn1	4.7*	91	-5	-5	3
COc1ccccc1CNC(=O)NC1CCN(CC(=O)Nc2ccc3c(c2)OCCO3)CC1	.	.	8	.	.
NC(=O)COC(=O)c1cccc2c1-c1ccccc1C2=O	0	82	-3	-7	.
COC(=O)[C@]12C[C@H](CC(=O)N3CCN(C(=O)c4ccco4)CC3)C(=O)N(CCc3ccc(OC)c(OC)c3)C1=C[C@H](C(C)C)O[C@@H]2C1CC1	.	.	2	.	.
COc1ccc(C2=NS(=O)(=O)N(C)C(C(=O)NC3CCCC3)=C2)cc1	6.1*	98	-4	-2	2
CCOc1ccc(-n2c(SCC(=O)Nc3cccc4ccccc34)nnc2-c2ccncc2)cc1	.	.	-6	.	.
O=C1/C(=C/c2cccnc2)SC(=NCc2ccccc2)N1Cc1ccccc1	2	102	-5	-2	.
CCCCn1c(=O)c2ccccc2n2c(=S)[nH]nc12	1	103	0	4	.
COc1ccccc1-c1cc2nc(-c3ccccc3)cc(N3CCN(C(=O)c4ccoc4)CC3)n2n1	2	98	-5	-3	.
COc1ccc([C@H]2OC(=O)C[C@@H]2C(=O)N2CCN(c3ccccc3Cl)CC2)cc1OC	.	.	-3	.	.
CCOC(=O)N1CCN(C(=O)c2cccn3c(=O)c4sccc4nc23)CC1	5.7*	97	2	-1	4
CCOC(=O)c1nnsc1Nc1ccc(C)c(C)c1	8.2*	93	1	0	7.0*
CN(C)c1ccc(/C=N/NC(=O)C(=O)N2CCCCCC2)cc1	4.7*	97	0	-4	5.9*
Cc1cc(N/C=C/C(=O)c2cccc3ccccc23)no1	4.7*	96	-1	-4	2
SMILES	MsrA inh	ABCB6 inh MLPCN	SMARCA2 act	bovine MsrA act	MsrA inh confirm
NC(=O)NC(=O)CC1S/C(=N/N=C/c2ccccc2)NC1=O (centres undefined)	5.3*	95	3	-15	4
O=C(/C(C=Nc1ccc(Br)cc1)=C(/O)c1ccco1)C(F)(F)F	4.8*	92	7	-4	3
COc1ccc(Oc2cc(NN3CCCCC3)c([N+](=O)[O-])cc2[N+](=O)[O-])cc1OC	4.9*	96	-1	-2	3
CCCC[C@H]1C2CC(OC(=O)Nc3cccc(Br)c3)C(C2)[C@H]2CCCCN21 (some centres undefined)	.	.	0	.	.
C=C(C)/C=C1/C(Cc2ccccc2)N(CC2CC2)C(=N)N1C(=O)OCc1ccccc1 (centres undefined)	.	.	-5	.	.
O=[N+]([O-])c1ccc(Sc2nnnn2-c2ccccc2)nc1	4.8*	.	0	.	2
